{
  "source": "PubChem BioAssay (NCI)",
  "note": "Several values for one entry are separate records, joined by “and”; a condition that tells them apart may be missing. Identical values can stand only once. About 83,000 compounds went through this panel and 20% of them were active in at least one assay; those are over-represented in the sample as a whole.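 In brief: 96-well plates, 48 h treatment, single concentration, percent growth endpoint.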 A number with no mark means an inactive call. Activity calls are given as the source filed them. The calls were made as follows: active = growth percent below 10; inactive = the rest.",
  "data": [
    {"tested_on": "MDA-MB-468 breast", "test": "NCI-60 one-dose screen, 48 h (100 = growth as untreated, 0 = no growth, -100 = all killed)", "conditions": "10 µM unless noted", "values": [
      {"compound": "CCOc1cc2ncc(C#N)c(Nc3ccc(OCc4cccc(F)c4)c(Cl)c3)c2cc1NC(=O)CC1CCSS1", "note": "(stereo not given)", "growth": "-5.09% (active)"},
      {"compound": "CC1O[C@@H]2C[C@@](O)([C@H]1O)n1c3ccccc3c3c4c(c5c6ccccc6n2c5c31)C(=O)NC4=O", "note": "(stereo not given in full)", "growth": "3.51% (active)"},
      {"compound": "Cn1c(SCC(=O)c2ccc(Br)cc2)nc2ccccc2c1=O", "growth": "89.9%"},
      {"compound": "CC1(C)CC[C@]2(C(=O)NCCCCCCN(CCCN)CCCN)CC[C@]3(C)C(=CC[C@@H]4[C@@]5(C)CC[C@H](O)C(C)(C)[C@@H]5CC[C@]43C)[C@@H]2C1", "growth": "98.6%"},
      {"compound": "O=C(Nc1cnc(Nc2ccc(N3CCOCC3)nc2)nc1Oc1ccc(C(F)(F)F)cc1)c1ccncc1", "growth": "103%"},
      {"compound": "C#CCOc1ccccc1C(Nc1ccccc1)c1nnnn1C1CCCCC1", "note": "(stereo not given)", "growth": "93.7%"},
      {"compound": "Cc1cc2c(F)c(Oc3ncnn4cc(OC[C@@H](C)OC(=O)[C@H](C)N)c(C)c34)ccc2[nH]1", "growth": "71.5%"},
      {"compound": "CCOC(=O)CSc1ncnc2c1c(-c1ccccc1)c(-c1ccccc1)n2-c1ccc(C)cc1", "growth": "51.9%"},
      {"compound": "COc1cccc2c1O/C(=C\\c1c([N+](=O)[O-])ncn1C)C2=O", "growth": "101%"},
      {"compound": "O=C(CCl)Nc1ccc(Cc2ccc(NC(=O)CCl)cc2)cc1", "growth": "-36.8% (active)"},
      {"compound": "CN1CC[C@@H]2[C@@]3(C)CC[C@H](O)C(C)(C)[C@@H]3CC[C@@]2(C)[C@]2(C)CC[C@@]3(CO)CCC(C)(C)C[C@@H]3C12", "note": "(stereo not given in full)", "growth": "62%"},
      {"compound": "Cc1ccc(S(=O)(=O)n2cc(C(=O)C(=O)N3CCOCC3)c3ccccc32)cc1", "growth": "90.4%"},
      {"compound": "COc1ccc2[nH]c(=O)c(/C=C/C(=O)c3ccccc3OC)cc2c1", "growth": "16.7%"},
      {"compound": "COC(=O)c1[nH]nc(OC)c1C1(C(C#N)c2nc3ccccc3s2)CCCc2ccccc21", "note": "(stereo not given)", "growth": "98.2%"},
      {"compound": "COc1ccc(-c2c(C#N)cnc(N)c2-c2nc3cc(C)c(C)cc3[nH]2)cc1", "growth": "57.9%"},
      {"compound": "Cc1[nH]c(N=Nc2ccccc2)nc1N=Nc1ccccc1", "growth": "24.1%"},
      {"compound": "CNc1ccccc1C(N)=O", "growth": "105%"},
      {"compound": "COc1cc2c(cc1OC)CC[N+](CCC[N+](C)(C)C)=C2", "growth": "103%"},
      {"compound": "O=C(NNc1nc2cc(F)cc(F)c2n2cccc12)c1ncccn1", "growth": "3.64% (active)"},
      {"compound": "COc1cc2cc(Oc3ccc(NC(=O)Nc4cc(C(F)(F)F)cc(C(F)(F)F)c4)cc3)c(C)nc2cc1OCCN(C)C", "growth": "100%"},
      {"compound": "O=C1OC(c2nc3ccccc3s2)=C/C1=C\\c1ccc(O)cc1", "growth": "114%"},
      {"compound": "Nc1cc(C(=O)NC[C@H]2CN(c3ccc(N4CCC(C(=O)O)CC4)cc3)C(=O)O2)ccc1Cl", "growth": "99.4%"},
      {"compound": "N#Cc1ccc(-c2ccc(COc3ccc(CC4SC(=O)NC4=O)cc3)cc2)cc1", "note": "(stereo not given)", "growth": "5.4% (active)"},
      {"compound": "O=[N+]([O-])c1ccc(Sc2ccncn2)c([N+](=O)[O-])c1", "growth": "24%"},
      {"compound": "O=C1[C@H]2Cc3c([nH]c4ccccc34)[C@@H](c3c(Cl)cccc3Cl)N2C(=O)CN1C1CCN(Cc2ccccc2)CC1", "growth": "97.7%"},
      {"compound": "Clc1ccc(/C=N/Nc2nc3ccccc3s2)c(Cl)c1", "growth": "89.3%"},
      {"compound": "Nc1nc(Nc2ccccc2SSc2ccccc2Nc2nc(N)nc(C(Cl)(Cl)Cl)n2)nc(C(Cl)(Cl)Cl)n1", "growth": "86.6%"},
      {"compound": "CNC(=O)Nc1ccc(Nc2cc(-c3ccc(-n4cccn4)cc3)[nH]n2)c(C)c1", "growth": "96.3%"},
      {"compound": "COc1cc(-c2nc(SC(C)C)nc(Nc3ccccc3C)c2C#N)cc(OC)c1OC", "growth": "111%"},
      {"compound": "CCn1cnc(C[C@H](NC(=O)[C@@H](NC(=O)Nc2cc(C(F)(F)F)cc(C(F)(F)F)c2)C(C)(C)C)C(=O)OC)c1", "growth": "-75.6% [100 µM] (active)"},
      {"compound": "CN(C)c1ccc(/C=C\\C(=O)c2ccccc2)cc1", "growth": "84.8% and 88.3% and 83.9%"},
      {"compound": "NCCCOc1cc2ccccc2cc1C(=O)NCCCOc1cc2ccccc2cc1C(=O)Nc1ccc(Cl)cc1O", "growth": "-89.6% (active)"},
      {"compound": "CCCC(=O)Oc1ccc(/C(=C(\\C)c2ccccc2)c2ccc(OCCN(CC)CC)cc2)cc1", "growth": "62.4%"},
      {"compound": "COC(=O)CCCCCCCCC1(C)C=CC(C(C)O)=CC1", "note": "(stereo not given)", "growth": "107%"},
      {"compound": "CC1(C)CN(Cc2ccccc2)CCN1Cc1ccccc1", "growth": "106%"},
      {"compound": "OC1CSSC1Cn1cnc2c(Nc3ccc(F)c(Cl)c3)ncnc21", "note": "(stereo not given)", "growth": "2.83% (active)"},
      {"compound": "COc1cccc(-c2nc(-c3ccc(NC(=O)c4ccccc4)cc3)[nH]c2-c2ccnc(Br)c2)c1", "growth": "28.8%"},
      {"compound": "O=C(Nc1cc(Cl)cc(Cl)c1)Oc1c(Cl)c(Cl)c(Cl)c(Cl)c1Cl", "growth": "101%"},
      {"compound": "COc1ccc(C2CC(=O)c3c(O)cc(OC4OC(COC5OC(C)C(O)C(O)C5O)C(O)C(O)C4O)cc3O2)cc1O", "note": "(stereo not given)", "growth": "96.9%"},
      {"compound": "C=CCOc1ccc(Cl)cc1Cl", "growth": "111%"}
    ]}
  ]
}
